# Data taken from the supplement of paper PMC10037445.
# In all, about 2,900 compounds were measured (“NF-kB SEAP reporter activity, fold change vs agonist alone”: median about 0.99, highest 2% from about 2.6 on). The sample as a whole holds a higher share of the highest values than the screen did.
# Tests used:
# RAW-Dual [1] = test: NF-kB SEAP reporter activity, fold change vs agonist alone; higher = enhanced NF-kB activity
# Outline: (§1)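 RAW-Dual macrophages (50,000 cells/well in DMEM, 384-well plates) received 50 nL of library stock by pin tool, then a PRR agonist 1 h later, and were kept at 37 °C, 5% CO2. After 20 hours, supernatant was read for IRF by QuantiLuc luminescence and for NF-κB by QuantiBlue absorbance at 620 nm. Reporter activity is fold change over agonist-alone wells. Cytotoxic wells had IncuCyte confluency below 70% of agonist controls in both mask sets.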
# RAW-Dual [2] = test: NF-kB SEAP reporter activity, fold change vs agonist alone; cytotoxicity flag (confluency mask): not cytotoxic; higher = enhanced NF-kB activity
# Outline: as §1
# RAW-Dual [3] = test: NF-kB SEAP reporter activity, fold change vs agonist alone; cytotoxicity flag (confluency mask): cytotoxic (confluency <70% of control); higher = enhanced NF-kB activity
# Outline: as §1
# [4] = library stock concentration (final ~1000-fold dilution): 10 mM, cytotoxicity flag (confluency mask): not cytotoxic, agonist: Imiquimod (TLR7) […]
# [5] = library stock concentration (final ~1000-fold dilution): 10 mM, cytotoxicity flag (confluency mask): not cytotoxic, agonist: MPLA (TLR4) […]
# [6] = agonist: ODN 1826 (TLR9) 0.5 ug/mL
# [7] = agonist: Pam2CSK4 (TLR2/6) 0.1 ug/mL
# [8] = agonist: Pam3CSK4 (TLR2/1) 0.1 ug/mL
# [9] = library stock concentration (final ~1000-fold dilution): 10 mM, cytotoxicity flag (confluency mask): cytotoxic (confluency <70% of control), agonist: Imiquimod (TLR7) […]
# [10] = library stock concentration (final ~1000-fold dilution): 10 mM, cytotoxicity flag (confluency mask): cytotoxic (confluency <70% of control), agonist: MPLA (TLR4) […]
smiles,measurement,setting,value
CN1CCC(c2c(O)cc(O)c3c(=O)cc(-c4ccccc4Cl)oc23)C(O)C1.Cl (configuration not stated),NF-kB SEAP reporter activity,RAW-Dual [1]; [4],1.64
same,NF-kB SEAP reporter activity,RAW-Dual [1]; [5],1.49
CN1CCC(c2c(O)cc(O)c3c(=O)cc(-c4ccccc4Cl)oc23)C(O)C1.Cl (configuration not stated) (library stock concentration (final ~1000-fold dilution): 10 mM),NF-kB SEAP reporter activity,RAW-Dual [2]; agonist: LPS (TLR4) 0.1 ug/mL,0.188
same,NF-kB SEAP reporter activity,RAW-Dual [2]; [6],0.968
same,NF-kB SEAP reporter activity,RAW-Dual [2]; [7],0.469
same,NF-kB SEAP reporter activity,RAW-Dual [2]; [8],1.44
CC1(N)CCN(c2cnc(-c3cccc(Cl)c3Cl)c(N)n2)CC1.Cl (library stock concentration (final ~1000-fold dilution): 10 mM),NF-kB SEAP reporter activity,RAW-Dual [2]; agonist: LPS (TLR4) 0.1 ug/mL,1.2
same,NF-kB SEAP reporter activity,RAW-Dual [2]; [6],0.647
same,NF-kB SEAP reporter activity,RAW-Dual [2]; [7],0.778
same,NF-kB SEAP reporter activity,RAW-Dual [2]; [8],0.701
CC1(N)CCN(c2cnc(-c3cccc(Cl)c3Cl)c(N)n2)CC1.Cl,NF-kB SEAP reporter activity,RAW-Dual [1]; [4],1.11
same,NF-kB SEAP reporter activity,RAW-Dual [1]; [5],1.18
Cl.NCCCCC(N)C(=O)O (configuration not stated) (library stock concentration (final ~1000-fold dilution): 10 mM water),NF-kB SEAP reporter activity,RAW-Dual [2]; agonist: LPS (TLR4) 0.1 ug/mL,1.04
same,NF-kB SEAP reporter activity,RAW-Dual [2]; [6],1.11
same,NF-kB SEAP reporter activity,RAW-Dual [2]; [7],1.21
same,NF-kB SEAP reporter activity,RAW-Dual [2]; [8],1.17
Cl.NCCCCC(N)C(=O)O (configuration not stated),NF-kB SEAP reporter activity,"RAW-Dual [1]; library stock concentration (final ~1000-fold dilution): 10 mM water, cytotoxicity flag (confluency mask): not cytotoxic, agonist: Imiquimod (TLR7) […]",0.925
same,NF-kB SEAP reporter activity,"RAW-Dual [1]; library stock concentration (final ~1000-fold dilution): 10 mM water, cytotoxicity flag (confluency mask): not cytotoxic, agonist: MPLA (TLR4) […]",1.06
CCOC(=O)C(CCc1ccccc1)NC(C)C(=O)N1CCCC1C(=O)O.O=C(O)/C=C\C(=O)O (configuration not stated),NF-kB SEAP reporter activity,RAW-Dual [1]; [4],0.942
same,NF-kB SEAP reporter activity,RAW-Dual [1]; [5],1.06
CCOC(=O)C(CCc1ccccc1)NC(C)C(=O)N1CCCC1C(=O)O.O=C(O)/C=C\C(=O)O (configuration not stated) (library stock concentration (final ~1000-fold dilution): 10 mM),NF-kB SEAP reporter activity,RAW-Dual [2]; agonist: LPS (TLR4) 0.1 ug/mL,1.08
same,NF-kB SEAP reporter activity,RAW-Dual [2]; [6],1.04
same,NF-kB SEAP reporter activity,RAW-Dual [2]; [7],1.03
same,NF-kB SEAP reporter activity,RAW-Dual [2]; [8],1.02
CC12CCC(O)CC1=CCC1C2CCC2(C)C(C(O)CC(O)(C(F)(F)F)C(F)(F)F)CCC12 (configuration not stated) (library stock concentration (final ~1000-fold dilution): 10 mM),NF-kB SEAP reporter activity,RAW-Dual [2]; agonist: LPS (TLR4) 0.1 ug/mL,0.54
same,NF-kB SEAP reporter activity,RAW-Dual [2]; [6],0.663
same,NF-kB SEAP reporter activity,RAW-Dual [2]; [7],0.739
same,NF-kB SEAP reporter activity,RAW-Dual [2]; [8],0.489
CC12CCC(O)CC1=CCC1C2CCC2(C)C(C(O)CC(O)(C(F)(F)F)C(F)(F)F)CCC12 (configuration not stated),NF-kB SEAP reporter activity,RAW-Dual [1]; [4],0.815
same,NF-kB SEAP reporter activity,RAW-Dual [1]; [5],0.786
O=C(Nc1ccc2[nH]nc(-c3ccc4[nH]ccc4c3)c2c1)c1c(Cl)cccc1Cl,NF-kB SEAP reporter activity,RAW-Dual [1]; [9],0.55
same,NF-kB SEAP reporter activity,RAW-Dual [1]; [10],0.704
O=C(Nc1ccc2[nH]nc(-c3ccc4[nH]ccc4c3)c2c1)c1c(Cl)cccc1Cl (library stock concentration (final ~1000-fold dilution): 10 mM),NF-kB SEAP reporter activity,RAW-Dual [3]; agonist: LPS (TLR4) 0.1 ug/mL,0.946
same,NF-kB SEAP reporter activity,RAW-Dual [3]; [6],0.844
same,NF-kB SEAP reporter activity,RAW-Dual [3]; [7],0.0858
same,NF-kB SEAP reporter activity,RAW-Dual [3]; [8],0.202
C=CC(=O)N1CCC(Oc2nc(Nc3ccc(N4CCC(N5CCN(C)CC5)CC4)cc3)c(C(N)=O)nc2CC)C1 (configuration not stated),NF-kB SEAP reporter activity,RAW-Dual [1]; [9],0.967
same,NF-kB SEAP reporter activity,RAW-Dual [1]; [10],1.62
C=CC(=O)N1CCC(Oc2nc(Nc3ccc(N4CCC(N5CCN(C)CC5)CC4)cc3)c(C(N)=O)nc2CC)C1 (configuration not stated) (library stock concentration (final ~1000-fold dilution): 10 mM),NF-kB SEAP reporter activity,RAW-Dual [3]; agonist: LPS (TLR4) 0.1 ug/mL,1.06
same,NF-kB SEAP reporter activity,RAW-Dual [3]; [6],0.194
same,NF-kB SEAP reporter activity,RAW-Dual [3]; [7],0.507
same,NF-kB SEAP reporter activity,RAW-Dual [3]; [8],0.542
